Potency, activity change, negative = inhibition and activity, negative = inhibition data for 15 compounds are collected here from PubChem BioAssay (NCATS).

Assay [1] addresses Lysosomal acid glucosylceramidase (Homo sapiens) (UniProt P04062). The assay is described as follows: Glucocerebrosidase-p2 (AID 348; in the data active = potency below about 10 µM; note: potency is the fitted concentration of half-maximal effect). The note with it: purified GBA, blue fluorogenic substrate, 40 min. In a few lines: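 Normal human glucocerebrosidase (0.2 nM) with blue fluorogenic substrate (80 uM final) in citrate/phosphate pH 5.9 with 10mM sodium taurocholate, 0.01% tween-20; 40 min RT, NaOH/glycine stop; fluorescence Ex 365/Em 440; AC50 from a titration from 0.6 nM upwards.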

A short description of assay [2]: AP1 Signaling Pathway (AID 357).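 Note: ME-180 reporter cells stimulated with EGF at its EC50 level; % is set by controls: 0 for no effect and ±100 for the full control effect.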 Conditions: ME-180 AP-1-bla reporter, EGF-induced, beta-lactamase ratio, 5 h; at 7.69 µM (top of the series) unless noted. In a few lines: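 Titration-series screen for positive or negative modulators of EC50 EGF-induced signaling in ME-180 cells carrying an AP-1-driven beta-lactamase reporter. After 5 hours at 37 degrees Celsius, CCF4 460nm/530nm emission ratio gave %Activity; AC50 values derived.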

Assay [3] has as its target Cytochrome P450 1A2 (Homo sapiens) (UniProt P05177). The assay is described as follows: p450-cyp1a2 (AID 410; calls by dose curve; note: potency is the fitted concentration of half-maximal effect). The note with it: recombinant CYP1A2, luciferin-ME demethylation, luminescence; series mostly up to 11.4 µM. In a few lines: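 Luminescent demethylation readout: Luciferin-ME (100uM, equal to Km) turned over by 20nM CYP1A2 for 60 min at room temperature after NADPH regeneration addition, following 10 min compound preincubation. Normalization used 57 uM furafylline as full inhibition.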

A short description of assay [4]: NFAT Signaling Pathway (AID 444).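 Note: carbachol stimulus at about its EC50 of 1 µM final; % is set by controls: 0 for no effect and ±100 for the full control effect.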 The note with it: Jurkat NFAT-bla M1, carbachol, beta-lactamase ratio, 5 h; at 7.69 µM (top of the series) unless noted. In a few lines: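 Jurkat cells with NFAT-driven β-lactamase reporter and co-expressed M1 receptor, stimulated with carbachol (final 1 uM, ~EC50), compound titration, 5 h at 37 °C. CCF4 loaded 1 h at RT; 460/530 nm ratio gave %activity and AC50.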

A short description of assay [5]: Stat Signaling Pathway (AID 446).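 Note: ME-180 cervical cancer cells given 40 pM IL-6 alongside compound; SIE-controlled beta-lactamase reporter measured as 460/530 nm FRET emission ratio; % is set by controls: 0 for no effect and ±100 for the full control effect.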 Conditions: ME-180 (cervical carcinoma) SIE beta-lactamase reporter, IL-6 stimulated, 5 h; at 7.69 µM (top of the series) unless noted. The method in brief: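 Normalization used AC90 stimulation (300 pM IL-6) and AC90 inhibition (125 nM pan-JAK inhibitor at 40 pM IL-6). The underlying signal is SIE-driven beta-lactamase in ME-180 cells after 5 h IL-6 exposure with compound.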

The target in assay [6] is Glucocorticoid receptor (Homo sapiens) (UniProt P04150). The assay is described as follows: GR-GFP Redistribution (AID 450;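 active = compounds whose dose series gives a full or clear partial fitted curve of increased nuclear translocation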; note: potency is the fitted concentration of half-maximal effect). Conditions: U2OS GR-GFP nuclear translocation, laser cytometry, 2 h.
Glucocorticoid receptor (Homo sapiens), sequence (P04150 whole entry, looked up): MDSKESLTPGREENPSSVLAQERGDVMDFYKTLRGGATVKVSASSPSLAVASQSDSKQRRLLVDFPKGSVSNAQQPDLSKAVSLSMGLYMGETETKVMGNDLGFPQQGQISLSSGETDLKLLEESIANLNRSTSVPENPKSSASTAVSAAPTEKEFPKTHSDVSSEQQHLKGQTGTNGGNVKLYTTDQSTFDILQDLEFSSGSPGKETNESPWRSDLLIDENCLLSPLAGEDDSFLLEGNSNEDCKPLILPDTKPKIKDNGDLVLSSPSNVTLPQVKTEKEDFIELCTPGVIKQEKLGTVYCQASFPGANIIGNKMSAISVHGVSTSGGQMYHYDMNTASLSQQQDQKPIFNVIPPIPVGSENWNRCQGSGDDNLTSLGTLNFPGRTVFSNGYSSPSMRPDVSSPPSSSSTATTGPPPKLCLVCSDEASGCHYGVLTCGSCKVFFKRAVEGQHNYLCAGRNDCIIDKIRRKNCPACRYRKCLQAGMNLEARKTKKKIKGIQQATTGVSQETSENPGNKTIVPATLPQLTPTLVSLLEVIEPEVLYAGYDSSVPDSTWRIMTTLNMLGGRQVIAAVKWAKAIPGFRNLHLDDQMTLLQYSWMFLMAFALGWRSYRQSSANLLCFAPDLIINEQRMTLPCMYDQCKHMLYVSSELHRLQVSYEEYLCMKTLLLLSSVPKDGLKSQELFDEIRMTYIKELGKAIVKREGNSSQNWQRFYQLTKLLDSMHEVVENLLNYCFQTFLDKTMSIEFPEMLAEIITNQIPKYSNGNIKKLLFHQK
For assay [7] the target is unchanged. The assay is described as follows: GR-EFC Redistribution (AID 451; calls by dose curve; note: potency is the fitted concentration of half-maximal effect). Conditions: CHO-K1 GR-EFC translocation, beta-gal luminescence, 2 h. The method in brief:
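CHO-K1 cells expressing nuclear EA and GR-ED fragments of b-gal; compounds titrated up to 46 uM final, 2 h at 37 C. GR nuclear translocation read as complemented b-gal luminescence after 1 h RT detection.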

Assay [8] has as its target Mitogen-activated protein kinase 10 (Mus musculus) (UniProt Q61831). The assay is described as follows: JNK3 AlphaScreen Assay (AID 530).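 Note: kinase came from lysate of stimulated human HepG2 cells; signal reports phosphorylation of biotinylated GST-cJun 1-79 at Ser73 with 10 µM ATP; % is set by controls: 0 for no effect and ±100 for the full control effect.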 Conditions: JNK3 lysate, c-Jun phosphorylation; series mostly up to 11.4 µM. In a few lines:
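Activity was read by AlphaScreen after JNK3-containing HepG2 lysate (cytokine pre-activated) phosphorylated biotinylated GST-cJun with 10 uM ATP at room temperature. Phospho-Ser73 cJun antibody with Protein-A acceptor beads provided detection.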

Assay [9] deals with 3',5'-cyclic-AMP phosphodiesterase 4B (Homo sapiens) (UniProt Q07343). The assay is described as follows: qHTS Assay for Inhibitors of PDE-IV (AID 607; active = well fitted activation curve with a large enough effect in the main read-out, with a control signal flat, not every such curve was filed as active; note: % of control where 0% means no effect). The note with it: HEK293 ACTOne CNG channel cells, membrane potential fluorescence; series mostly up to 22.9 µM. In a few lines: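 HEK293 ACTOne cells with CNG channel (1000/well), endogenous PDE4; membrane potential dye, compounds up to 22.9 uM final. Fluorescence Ex 535/Em 590; RO 20-1724 (100 uM final) as reference.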
3',5'-cyclic-AMP phosphodiesterase 4B (Homo sapiens), sequence (Q07343 whole entry, looked up): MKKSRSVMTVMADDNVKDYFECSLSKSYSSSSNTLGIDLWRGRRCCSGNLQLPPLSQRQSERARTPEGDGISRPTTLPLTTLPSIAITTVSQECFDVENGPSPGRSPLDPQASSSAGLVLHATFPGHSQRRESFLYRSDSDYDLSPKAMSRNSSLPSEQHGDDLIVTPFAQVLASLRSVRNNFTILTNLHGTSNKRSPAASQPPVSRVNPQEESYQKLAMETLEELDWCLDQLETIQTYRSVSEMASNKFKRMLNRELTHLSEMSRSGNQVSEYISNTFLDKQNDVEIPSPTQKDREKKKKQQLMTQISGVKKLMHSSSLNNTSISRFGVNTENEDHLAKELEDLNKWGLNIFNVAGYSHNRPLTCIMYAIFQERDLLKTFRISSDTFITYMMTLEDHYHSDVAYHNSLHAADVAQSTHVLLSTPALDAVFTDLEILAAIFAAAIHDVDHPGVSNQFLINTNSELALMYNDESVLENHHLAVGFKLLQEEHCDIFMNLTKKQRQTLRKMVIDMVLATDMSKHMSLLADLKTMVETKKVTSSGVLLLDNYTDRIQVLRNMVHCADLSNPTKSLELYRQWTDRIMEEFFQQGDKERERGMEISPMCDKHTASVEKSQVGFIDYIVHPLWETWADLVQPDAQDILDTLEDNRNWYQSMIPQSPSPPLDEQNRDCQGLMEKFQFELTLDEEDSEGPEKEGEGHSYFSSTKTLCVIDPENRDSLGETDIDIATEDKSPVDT
Background: Quantitative high-throughput screening tests each substance at several concentrations.

Values without a mark were called inactive. Results filed as inconclusive are left out. The source made the active and inactive calls. Unless noted, calls come from the whole dose curve; as a rule, active = well fitted curve in either direction with a large enough effect (not every such curve was filed as active); inconclusive = small, poorly fitted or top-dose-only effect, or another doubt; inactive = flat fitted curve, though single readings scatter. Bounds are passed on as bounds.

Cytochrome P450 1A2 (Homo sapiens), sequence (P05177 whole entry, looked up): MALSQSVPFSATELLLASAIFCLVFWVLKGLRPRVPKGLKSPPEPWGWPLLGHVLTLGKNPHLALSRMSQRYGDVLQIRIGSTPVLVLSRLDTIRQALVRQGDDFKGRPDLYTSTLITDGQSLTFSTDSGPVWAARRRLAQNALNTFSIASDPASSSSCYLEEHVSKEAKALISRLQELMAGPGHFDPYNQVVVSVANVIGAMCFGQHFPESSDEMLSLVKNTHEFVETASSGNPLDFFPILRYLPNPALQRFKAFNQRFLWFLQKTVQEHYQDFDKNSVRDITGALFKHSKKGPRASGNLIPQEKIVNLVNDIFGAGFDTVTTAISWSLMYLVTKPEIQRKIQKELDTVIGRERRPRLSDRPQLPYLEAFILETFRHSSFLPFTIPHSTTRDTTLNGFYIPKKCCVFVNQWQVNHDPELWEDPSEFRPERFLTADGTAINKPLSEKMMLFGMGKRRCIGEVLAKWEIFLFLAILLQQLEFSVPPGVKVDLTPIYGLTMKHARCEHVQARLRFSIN
Lysosomal acid glucosylceramidase (Homo sapiens), sequence (P04062 whole entry, looked up): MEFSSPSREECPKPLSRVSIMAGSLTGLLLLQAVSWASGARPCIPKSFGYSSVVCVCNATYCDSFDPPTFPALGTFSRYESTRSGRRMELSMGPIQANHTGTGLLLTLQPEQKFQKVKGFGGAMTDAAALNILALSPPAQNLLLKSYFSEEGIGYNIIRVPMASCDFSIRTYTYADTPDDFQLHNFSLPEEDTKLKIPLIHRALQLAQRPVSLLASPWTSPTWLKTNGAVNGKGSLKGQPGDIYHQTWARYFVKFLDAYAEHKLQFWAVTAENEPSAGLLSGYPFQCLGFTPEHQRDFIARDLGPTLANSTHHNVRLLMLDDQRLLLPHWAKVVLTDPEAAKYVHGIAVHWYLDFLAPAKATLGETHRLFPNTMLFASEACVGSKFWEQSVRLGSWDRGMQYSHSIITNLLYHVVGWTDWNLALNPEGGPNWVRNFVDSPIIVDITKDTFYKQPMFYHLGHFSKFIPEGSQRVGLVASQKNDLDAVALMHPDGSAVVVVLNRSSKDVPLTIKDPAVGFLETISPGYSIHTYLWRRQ

For `CC1(C)OC[C@@H]2O[C@H](n3cnc4c(N)nc(Cl)nc43)[C@@H](OS(C)(=O)=O)[C@@H]2O1`, the Potency in assay [1] is > 11.4 µM; in assay [6] it was > 46 µM; in assay [7] it was > 9.22 µM. The values for the activity change, negative = inhibition in assay [2], in [3] and in [4] were -1.96%, -14.5% [at 2.29 µM] and -7%, respectively. For the same compound, the activity, negative = inhibition in assay [5] is -0.333%. Further, the Potency result in [8] and in assay [9] was “inactive” in each case.

As to `COc1ccc(CSC2=C(C#N)C(=O)NC3(CCCCC3)S2)cc1`, the figures for the Potency in assay [1], in assay [6] and in [7] were > 11.4 µM, > 46 µM and > 9.22 µM, respectively. The results for the activity change, negative = inhibition in [2], in [3] and in assay [4] were 4.52%, -5.8% [at 2.29 µM] and 7.32%, respectively. In addition, the activity, negative = inhibition in assay [5] is 1.46%. Moreover, the Potency entry in assay [8] and in [9] was “inactive” throughout.

`NCCNC(=S)S`: the Potency in [1] was 9.83 µM (active); in assay [6] it was > 46 µM; in assay [7] it was > 9.22 µM. The activity change, negative = inhibition in assay [2] was 3.85%; in [3], -13.2% [at 2.29 µM]; in assay [4] it was -0.808%. Besides, in [5], the activity, negative = inhibition was -0.434%. Moreover, the Potency result in [8] and in assay [9] was “inactive” each time.

Consider `NC(Cc1ccccc1)=NCC(=O)O`, for which the Potency in [1] is > 11.4 µM; in assay [6], > 46 µM; in [7], > 9.22 µM. For the same compound, the activity change, negative = inhibition in assay [2] was 2%; in [4], -0.213%. For the same compound, the Potency entry in assay [3], in [8] and in assay [9] was “inactive” each time. Besides, in assay [5], the activity, negative = inhibition is -4.46%.

`C(=Nc1cnc2ccccc2c1)c1ccc2ccccc2n1`: the Potency in [1] was > 11.4 µM; in assay [3], 3.98 µM (active); in [6] it was > 46 µM; in [7], > 9.22 µM. For the same compound, the activity change, negative = inhibition is -2.4% in [2] and 3.2% in [4]. Moreover, in [5], the activity, negative = inhibition is -6.04%. In addition, the Potency entry in assay [8] and in assay [9] was “inactive” throughout.

As to `[O-][N+]1(CC[N+]2([O-])CCCCC2)CCCCC1`, the Potency in assay [1] was > 11.4 µM; in assay [6], > 46 µM; in assay [7] it was > 9.22 µM. Also, the activity change, negative = inhibition was -8.89% in [2] and 2.18% in [4]. Besides, the Potency result in [3], in [8] and in [9] was “inactive” each time. For the same compound, the activity, negative = inhibition in [5] was -8.8%.

With `CC(=O)[C@@H](C)CCO[C@@]1(C)OCC[C@@H]1C`, the Potency is > 11.4 µM in [1], > 46 µM in assay [6] and > 9.22 µM in assay [7]. Further, the values for the activity change, negative = inhibition in assay [2] and in [4] were 12.4% and 6.23%, respectively. The Potency entry in assay [3], in [8] and in [9] was “inactive” in each case. The activity, negative = inhibition in assay [5] was 14.8%.

In the case of `O=C(O)c1cccc(C(=O)O)c1S(=O)Cc1ccccc1` (stereo not given), the Potency in [1] is > 11.4 µM; in [6], > 46 µM; in assay [7], > 9.22 µM. Besides, the activity change, negative = inhibition was 5.26% in assay [2] and 7.39% in [4]. Besides, the Potency entry in assay [3], in assay [8] and in [9] was “inactive” each time. The activity, negative = inhibition in assay [5] was 6.2%.

Take `CN(C)c1ccc(C2N([C@H](C#N)c3ccc(N(C)C)cc3)CCCN2[C@@H](C#N)c2ccc(N(C)C)cc2)cc1` (stereo not given in full): the Potency in assay [1] is > 11.4 µM; in [3], 5.01 µM (active); in assay [6] it was > 46 µM; in [7] it was > 9.22 µM. Also, the figures for the activity change, negative = inhibition in [2] and in assay [4] were 0.74% and -11.3%, respectively. The activity, negative = inhibition in [5] was 6.93%. Also, the Potency result in assay [8] and in assay [9] was “inactive” throughout.

Regarding `O=c1ccnc(SCc2ccc(Cl)cc2)[nH]1`, the values for the Potency in [1], in [6] and in assay [7] were > 11.4 µM, > 46 µM and > 9.22 µM, respectively. The values for the activity change, negative = inhibition in assay [2] and in [4] were 0.709% and 2.66%, respectively. The Potency entry in assay [3], in assay [8] and in assay [9] was “inactive” throughout. In addition, the activity, negative = inhibition in assay [5] is 6.94%.

Consider `C/C(=N/NC1=NCCN1)c1cn(C2=NCCN2)nc1C`, for which the Potency in assay [1] is > 11.4 µM; in assay [6], > 46 µM; in assay [7] it was > 9.22 µM. Moreover, the activity change, negative = inhibition in [2] is 6.21%; in assay [3], -13.9% [at 2.29 µM]; in assay [4], -15.6%. In assay [5], the activity, negative = inhibition is 1.37%. The Potency result in [8] and in assay [9] was “inactive” in each case.

As for `C[N+](C)(C)c1ccc([C@H](N)C(=O)O)cc1`, the Potency in [1] is > 11.4 µM; in assay [6] it was > 46 µM; in assay [7], > 9.22 µM. Also, the activity change, negative = inhibition in assay [2] is -0.163%; in assay [4], -21.6%. Moreover, the Potency entry in assay [3], in assay [8] and in assay [9] was “inactive” each time. Besides, the activity, negative = inhibition in [5] is 0.0481%.

Turning to `O=C(O)c1ccc(C(=O)c2ccccc2C(=O)O)cc1C(=O)O`, the values for the Potency in assay [1], in [6] and in assay [7] were > 11.4 µM, > 46 µM and > 9.22 µM, respectively. In addition, the activity change, negative = inhibition in assay [2] was -15.3%; in [4] it was 20.9%. For the same compound, the Potency entry in [3], in assay [8] and in [9] was “inactive” throughout. In addition, the activity, negative = inhibition in assay [5] was -1.86%.

In the case of `C[N+]1(CCCC[N+]2(C)CCCCCCC2)CCCCCCC1`, the Potency in assay [1] is > 11.4 µM; in [6], > 46 µM; in assay [7] it was > 9.22 µM. Moreover, the activity change, negative = inhibition in assay [2] was 0.612%; in [3], -10.4% [at 2.29 µM]; in assay [4], -24.9%. In addition, the activity, negative = inhibition in [5] was -6.69%. Moreover, the Potency entry in [8] and in assay [9] was “inactive” throughout.

As to `Clc1ccccc1C(Nc1cnccn1)Nc1cnccn1`, the Potency is > 11.4 µM in [1], > 46 µM in assay [6] and > 9.22 µM in [7]. Besides, the activity change, negative = inhibition in [2] is 8.81%; in assay [3], -18% [at 2.29 µM]; in [4], 6.25%. In assay [5], the activity, negative = inhibition is -2.8%. Also, the Potency result in [8] and in [9] was “inactive” each time.
